According to PubChem BioAssay AID651558 (National Center for Advancing Translational Sciences (NCATS), 2012):
Out of some 1,200 compounds screened, about 480 (40%) were called active. About 29% were inconclusive and are not listed. Calls come from the whole dose curve; as a rule, active = well fitted inhibition curve with a large enough effect; inconclusive = small, poorly fitted or top-dose-only effect; inactive = no such curve, though single readings can be large or run the other way. The list shows a part of the results.

assay: qHTS Assay to Find Inhibitors of Chronic Active B-Cell Receptor Signaling: Hit Validation in Primary Screen; conditions: ABC-DLBCL IkB-luc/CBR ratio luminescence, 4 h; series mostly up to 46.1 µM; note: nearly all actives have a fitted effect of over 75% in size
Description: Diffuse large B-cell lymphoma (DLBCL) is the most common category of non-Hodgkin lymphoma, with ~20,000 new cases per year in the United States. DLBCL should be regarded as a collection of different neoplasms. Microarray gene expression analysis has defined two principal types of DLBCL, named for their similarity to normal B cell stages or activation states: a germinal center B-cell (GCB) type, and an activated B-cell (ABC) type. In ABC-DLBCL, a constitutive high-level activity of the NF-kappaB family of transcription factors has been observed (1) and NF-kappaB target genes are more highly expressed in ABC primary tumors than in GCB tumors. Functional studies have shown a constitutive high-level activity of the IkappaB (inhibitor of kappa-B) kinase (IKK) complex. […] Further analysis of DLBCL primary tumors for NF-kappaB target gene expression imply that although CARD11 is required for constitutive IKK activity in all ABC-DLBCL lines, mutations in CARD11 may be the root cause of IKK activation only in lines or tumors with such mutations. In other words, CARD11 mutations may explain NF-kappaB activation in only 10% of ABC-DLBCL cases. […] This process has been termed 'chronic active BCR signaling' (CABS). The goal of this screen is to find small-molecule inhibitors of the CABS pathway found in ABC-DLBCL lines using a cell-based assay that measures IkappaBalpa stability, which has already been extensively validated in the OCI-Ly3 line (PubChem AID:445; REF: 4). […] A cell-sensor assay for I-kappa-B-alpha stabilization has been developed. The assay uses green (CBG68) and red (CBR) emitting beetle luciferases [Chroma-GloTM developed by Promega Corp.] where the green luciferase is fused to IkappaBalpha and the red luciferase is present in its native state. Both luciferase genes are stably present in the TMD8 human ABC DLBCL cell line, but their expression is under the control of tetracycline-inducible promoters. Following the addition of doxycycline to induce expression of the luciferases, the green luminescence in control cultures rises only slowly because the CBG fusion partner IkappaBalpha is targeted by IKK activity for rapid degradation. In contrast, green luminescence rises rapidly in the presence of proteasome inhibitors or IKK inhibitors. The rise in red luminescence of CBR is not affected by proteasome or IKK inhibitors, and serves as normalization for cell number and nonspecific effects. Compounds were screened as a concentration-titration series that ranged from 46 uM to 3 nM. NIH Molecular Libraries Probe Production Network [MLPCN] NIH Chemical Genomics Center [NCGC] MLPCN Grant: R03 DA031086 PI Name: Dr. R. Eric Davis
Cells were seeded in 1536-well plates at 5000 cells/4uL in IMDM medium containing 0.5% FBS, w/o phenol red, 1% penicillin/streptomycin. Then, 23 nL of compounds or DMSO were delivered to each well using a pin tool. One uL 20ng/ml doxycycline was then dispensed into white solid 1536-well plates and the plates were incubated at 37C/5% C02 in a cell incubator for 4 hrs. Then 4 uL luminescent substrate mix (in-house prepared: 150 mM Tris-Cl, pH 7.6, 3 mM MgCl2, 1% Triton X-100, 5 mM DTT, 0.2 mM CoA, 0.15 mM ATP, 5 mM D-luciferin, final concentrations) was added to each well. The plate was incubated at r.t. for 10-15 min. The plates were measured on a ViewLux plate reader for green luminescence (540/20 nm filter) and red luminescence (618/8 nm filter). The green and red luminescent signals were corrected for red and green luminescence filter overlap using previously determined filter calibration constants (determined using the procedure outlined in the Promega Technical Manual; REF 4). The %Activity was determined from the ratio of corrected green/red luminescent values. MG132 were used as control. Green luminescent and ratio %Activity was determined by normalizing to the difference in signal between basal cells (0% Activity) and cells incubated with 10 uM of the proteasome inhibitor MG-132 (100% Activity). […]
Potency is the fitted concentration of half-maximal effect.

SMILES	Potency
COc1ccc(C=C2C(=O)N(C)C(=O)N(C)C2=O)cc1COc1ccc(NC(C)=O)cc1	inactive
COc1cc2c(cc1O)CC[C@@H]1[C@@H]2CC[C@]2(C)[C@@H](O)CC[C@@H]12	18400 nM (active)
CCc1ccccc1N1C(=O)/C(=C/c2ccc(N3CCN(C)CC3)o2)C(=O)NC1=S	inactive
COc1cc([C@@H]2c3cc4c(cc3[C@H](O)[C@H]3COC(=O)[C@H]23)OCO4)cc(OC)c1OC	46.1 nM (active)
COc1cc2c(c(OC)c1OC)-c1ccc(O)c(=O)cc1C(NC(C)=O)CC2 (stereo unspecified)	231 nM (active)
COc1cc2c(c(OC)c1OC)-c1ccc(O)cc1[C@@H](NC(C)=O)CC2	461 nM (active)
COc1ccc(C(=O)Oc2cccc3cccnc23)cc1S(=O)(=O)N1CCOCC1	inactive
CN(C)C(=S)SSC(=S)N(C)C	16400 nM (active)
C/C(=N\N1CCCCC1)c1c(O)[nH]c(=O)[nH]c1=O	inactive
O=C1C(=O)c2cccc3cccc1c23	18400 nM (active)
C=CC[C@@H](CC/C=C/C=C/CC/C=C\[C@@H]1CSC([C@@H]2C[C@@H]2C)=N1)OC	820 nM (active)
COc1ccc(-c2nn(CCC#N)cc2C(=O)Nc2ccc(C(C)=O)cc2)cc1[N+](=O)[O-]	inactive
CCC(=NCCC(c1ccccc1)c1ccccc1)c1c(O)[nH]c(=O)[nH]c1=O	20600 nM (active)
Cc1cc(C)c(C(=O)CN2CCOCC2)c(C)c1	inactive
CCNC(=O)[C@H]1O[C@@H](n2cnc3c(N)ncnc32)[C@H](O)[C@@H]1O	130 nM (active)
O=c1c2ccccc2nc(/C=C/c2ccc([N+](=O)[O-])o2)n1-c1ccc(O)cc1	4110 nM (active)
C#CCOc1cc(C2C3=C(COC3=O)Nc3cc4c(cc32)OCO4)ccc1OC (stereo unspecified)	1460 nM (active)
O=c1c2ccccc2[se]n1-c1ccccc1	20600 nM (active)
COc1cc(C2c3cc4c(cc3CC3COC(=O)C32)OCO4)cc(OC)c1OC (stereo unspecified)	inactive
CC[C@]12CC[C@H](O)CC1=CCC1C2CC[C@]2(C)C(=O)CCC12 (stereo partly specified)	inactive
CCCCOCCCn1c(N)c(C(=O)OCCOC)c2nc3ccccc3nc21	inactive
